We go through 16 compounds from PubChem BioAssay (NCI).

Common to all, as to assay: NCI-60 one-dose screen, 48 h (100 = growth as untreated, 0 = no growth, -100 = all killed)
Holding throughout (details): 10 µM unless noted

Test [1] deals with T-47D breast.
In test [2] the test system is BT-549 breast.
For test [3], the system named is MDA-MB-435 melanoma.
The subject of test [4] is SW-620 colon.
Test [5] concerns MCF7 breast.
In test [6] the test system is HCT-116 colon.
The subject of test [7] is HCC-2998 colon.
The test system of test [8] is KM12 colon.

This is part of a sample that, as a whole, favours compounds with a hit. Of some 83,000 tested, about 20% had one in any assay.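 Each cell line was grown in a 96-well plate and treated with one concentration of compound for 48 hours. Values below 10 were considered active.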 Values without a mark were called inactive. Active and inactive are the calls of the source.

Consider `O=C(O)Cc1ccc2c(c1)Cc1cccnc1O2`, for which the growth was 89.3% in test [1]; 101% in test [2]; 103% in test [3]; 106% in test [4]; 94.6% in test [5]; 100% in test [6]. Also, the growth in test [7] was 99%; in test [8] it was 98.7%.

In the case of `COc1c(NC[C@H]2OC(O)[C@H](O)[C@@H](O)[C@@H]2O)c(=O)c1=O` (stereo partly drawn), the growth in test [1] was 95.3%; in test [2], 112%; in test [3], 98%; in test [4], 101%; in test [5], 103%; in test [6], 100%. For the same compound, the growth in test [7] is 97.9%; in test [8], 111%.

Turning to `CCOP(=O)(CCN1CCN(CCCCCOc2cc3c(cc2OC)C(=O)N2CCC[C@H]2C=N3)CC1)OCC`, the growth in test [1] was 46%; in test [2], 52.5%; in test [3] it was 93.7%; in test [4], 63.5%; in test [5], 35.9%; in test [6], 80.1%. The growth in test [7] was 80.8%; in test [8], 111%.

For `COc1ccc(C2CC(c3cccs3)=NN2c2ccc(S(=O)(=O)NC(=O)Nc3ccc(C)cc3)cc2)cc1` (stereo not drawn), the growth in test [1] was 78.8%; in test [2], 74.2%; in test [3], 61.9%; in test [4], 106%; in test [5], 97.1%; in test [6] it was 85.1%. Also, the growth in test [7] was 109%; in test [8], 97.4%.

With `Cn1c(-c2nonc2NC(=O)c2ccc(F)cc2)nc2ccccc21`, the growth was 96.5% in test [1]; 109% in test [2]; 107% in test [3]; 105% in test [4]; 89.1% in test [5]; 106% in test [6]. Moreover, the growth in test [7] was 100%; in test [8], 103%.

Turning to `O=C1CCCCN1CCCCC#Cc1ccccc1C#Cc1ccccn1`, the growth in test [1] was 92.9%; in test [2], 117%; in test [3] it was 98.1%; in test [4] it was 103%; in test [5] it was 109%; in test [6] it was 106%. Besides, the values for the growth in test [7] and in test [8] were 88.5% and 111%, respectively.

In the case of `CCOC(=O)CC(C#N)(CC(=O)OCC)C(=O)OCC`, the growth in test [1] is 105%; in test [2], 106%; in test [3] it was 94.8%; in test [4], 108%; in test [5], 101%; in test [6] it was 102%. Further, the results for the growth in test [7] and in test [8] were 109% and 106%, respectively.

As to `CC(=O)Nc1nc(C(=O)N2N=C(C)/C(=C/c3ccc(Cl)cc3)C2=O)cs1`, the growth was 95.6% in test [1]; 97.4% in test [2]; 112% in test [3]; 109% in test [4]; 94.4% in test [5]; 99.9% in test [6]. The growth in test [7] is 104%; in test [8], 101%.

Consider `COc1cc2c(cc1OC)C1(C)N(CC2)C(=O)OC1(C)C` (stereo not drawn), for which the growth in test [1] is 98.4%; in test [2], 115%; in test [3] it was 113%; in test [4] it was 103%; in test [5], 91.3%; in test [6], 104%. The growth in test [7] is 102%; in test [8], 112%.

`CCC(C)NCC(=O)O` (stereo not drawn): the growth in test [1] is 86.3%; in test [2], 110%; in test [3], 101%; in test [4] it was 105%; in test [5], 103%; in test [6], 99.9%. Besides, the results for the growth in test [7] and in test [8] were 101% and 105%, respectively.

As for `CCC1CCc2nc3sc(C(=O)Nc4ccccc4C)c(N)c3cc2C1` (stereo not drawn), the growth was 63.6% in test [1]; 74.7% in test [2]; -38.4% (active) in test [3]; 26.9% in test [4]; 15.2% in test [5]; 25.5% in test [6]. Also, the figures for the growth in test [7] and in test [8] were 62.2% and 29.6%, respectively.

On to `CCOC(=O)C1=C(CSC(=S)N(C2CCCCC2)C2CCCCC2)N(C)C(=O)NC1c1ccccc1` (stereo not drawn), for which the growth in test [1] is 50.2%; in test [2], 66.3%; in test [3], 58.1%; in test [4], 37.2%; in test [5], 46.4%; in test [6], 26.2%. In addition, the growth was 71.9% in test [7] and 55.7% in test [8].

Take `O=C(NCCc1c[nH]c2ccccc12)C1Cc2ccccc2CN1C(=O)c1ccco1` (stereo not drawn): the growth in test [1] is 105%; in test [2], 102%; in test [3], 116%; in test [4] it was 103%; in test [5] it was 90.3%; in test [6], 102%. Further, the growth in test [7] was 164%; in test [8], 105%.

In the case of `CN(C)C1CCC(NC2=CC(=O)C=CC2=O)CC1` (stereo not drawn), the growth was 110% in test [1]; 114% in test [2]; 114% in test [3]; 117% in test [4]; 97.9% in test [5]; 5.98% (active) in test [6]. For the same compound, the growth in test [7] was 126%; in test [8], 108%.

As to `Cc1ccc(C2=NN(c3ccc(S(=O)(=O)NC(=O)NCc4ccccc4)cc3)C(c3ccc(N(C)C)cc3)C2)c(C)c1` (stereo not drawn), the growth in test [1] was 47.3%; in test [2], 40.9%; in test [3], 1% (active); in test [4], 59.5%; in test [5] it was 28.9%; in test [6], 39.7%. Also, the growth in test [7] is 27.7%; in test [8] it was 34.5%.

For `O=S(=O)(NCCCNc1nccc(-c2c(-c3ccc(F)c(O)c3)nc3sccn23)n1)c1ccc(Cl)cc1`, the growth in test [1] is 66.1%; in test [2] it was 101%; in test [3] it was 32.5%; in test [4] it was 99.2%; in test [5] it was 77.2%; in test [6], 46.3%. Moreover, the growth in test [7] was 112%; in test [8] it was 75.1%.
